Records with an inconclusive call do not appear. Unmarked numbers belong to inactive results. Calls come from the whole dose curve; as a rule, active = well fitted inhibition curve with a large enough effect; inconclusive = small, poorly fitted or top-dose-only effect; inactive = no such curve, though single readings can be large or run the other way.
Target: Retinaldehyde dehydrogenase 3 (Homo sapiens) (UniProt P47895)
Assay: qHTS for Inhibitors of the Aldehyde Dehydrogenase Family (ALDH1A3) Primary screen (AID 2061315);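 note: plate controls were DMSO vehicle for no effect and reference inhibitor for full effect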
Details: ALDH inhibition qHTS; series mostly up to 56 µM; activity change, negative = inhibition: at the top concentration

| SMILES | activity change, negative = inhibition |
| --- | --- |
| CCn1cnc2c(Nc3ccc(Cc4cccnc4)cc3)nc(C#N)nc21 | 12.4% |
| CCC/C=C/c1cc2c(C=O)c(O)c(CC=C(C)C)cc2o1 | -9.15% |
| O=C(O)c1ccc(O)c2ncc(-c3ccc(N4CCOCC4)cc3)cc12 | -13% |
| COc1ccc(C2c3c(nc(CCc4ccccc4)[nH]c3=O)Oc3ccc4ccccc4c32)cc1OC (stereo not given) | -7.47% |
| Cc1ccc(N2CCN(S(=O)(=O)c3ccc4c(c3)CC(=O)N4)CC2)cc1 | -9.65% [at 114 µM] |
| Cc1ccc(N[S+](=O)([O-])c2cc3c(cc2CCc2ccccc2)NC(=O)CO3)cc1C | 0.861% |
| CC(=O)NC(c1ccco1)c1cc(Cl)c2ccc(N(C)C)nc2c1O (stereo not given) | -10.9% |
| COc1ccc(-c2cnc(N3CCC(C(N)=O)CC3)s2)cc1OC | -10.6% |
| Fc1ccc(-c2ccc(CNc3nc(-c4ccccc4C(F)(F)F)nc4ccccc34)cc2)cc1 | -13.3% |
| O=C(Cc1ccc(Cl)c(Cl)c1)Nc1ccc(S(=O)(=O)Nc2cncnc2)cc1 | 23.9% |
| Cc1cc(/C=C/C#N)cc(C)c1Nc1nc(Nc2ccc3n[nH]nc3c2)c2[nH]cnc2n1 | 10.4% |
| O=C(Nc1ccc2ccccc2c1)Nc1nnc(-c2ccccn2)s1 | 3.93% |
| Cc1ccc(N2CCN(C(=S)Nc3cc(C)ccn3)CC2)cc1 | 0.568% |
| Cc1ccc(CNc2ncnc3cc(-c4ccc5c(c4)OCO5)ccc23)o1 | 1.77% |
| FC(F)(F)c1ccccc1-c1nc(NCc2ccc(-c3ccc(Cl)c(Cl)c3)cc2)c2ccccc2n1 | -14.5% |
| Cc1c(C(=O)O)[nH]c2c1C(=O)CC(c1ccco1)C2 (stereo not given) | -13.5% |
| COc1ccc(C2c3c(N)nc(Cc4ccccc4)nc3Oc3ccc4ccccc4c32)cc1OC (stereo not given) | -1.7% |
| N#Cc1c(-c2ccc(C(F)(F)F)cc2)no[n+]1[O-] | -6.59% |
| O=c1c2ccccc2nc2sc(NCc3ccccc3)nn12 | -4.33% |
| O=c1c2ccccc2nc2sc(NCc3ccc(Sc4ccccc4)cc3)nn12 | -0.346% |

| SMILES | activity change, negative = inhibition |
| --- | --- |
| O=c1c2ccccc2nc2sc(NS(=O)(=O)c3ccc4c(c3)CCC4)nn12 | -5.34% |
| CCOC(=O)c1nn(-c2ccc(OC)cc2)c(=O)c2c(N)scc12 | -15.6% |
| CCCC1CCN(C(=O)COC(=O)c2ccc(S(C)(=O)=O)c([N+](=O)[O-])c2)CC1 | -5.97% |
| COc1cccc(CNc2ccc(S(=O)(=O)Nc3cccc4ccccc34)cc2)c1O | -13.5% |
| CN(C)c1ccc(C(=O)OCC#CCSc2nnc(-c3cccc4ccccc34)o2)cc1 | 15.4% |
| O=C1CCCC2=C1C1(CCOCC1)N=C(Nc1nc3ccccc3o1)N2 | 5.79% |
| COCCNc1ccc(NC(=O)c2cccs2)cn1 | -17% |
| CC(O)c1ccc(-c2ccc3ncnc(NCC4CCCO4)c3c2)o1 (stereo not given) | -8.93% |
| CC(=O)Nc1sc2c(c1-c1ccc(OC(F)(F)F)cc1)CCNC2 | -15.3% |
| CC1=C(C(=O)Nc2ccon2)C(c2nn(C)cc2Cl)N=C(Nc2nc3ccccc3o2)N1 (stereo not given) | 16% |
| O=C1c2ccccc2NC(c2ccc(-c3cccc(Cl)c3)o2)N1O (stereo not given) | 17.8% |
| CC(C)c1ccc(NC(=O)C(c2ccccc2)N(C)C(=O)Cc2c[nH]c3ccccc23)cc1 (stereo not given) | 9.15% |
| COc1cc(O)c([C@H](CC(=O)N2CC(C)CC(C)C2)c2ccc3c(c2)OCO3)c(OC)c1 (stereo not given in full) | 9.52% [at 114 µM] |
| COc1cccc(CNc2ccc(S(=O)(=O)Nc3cccs3)cc2)c1O | -2.44% [at 11.2 µM] |
| c1cncc(-c2ccc3ncnc(NCc4ccc5c(c4)OCO5)c3c2)c1 | -11.4% |
| O=S1(=O)N=C(Oc2ccc(Br)cc2)c2ccccc21 | -15.8% |
| Cc1ccc(C)c(SC2=N[S+](=O)([O-])c3cc(C(=O)Nc4ccc5ncccc5c4)ccc32)c1 | -7.5% |
| Cc1c(C(N)=O)[nH]c2c1C(=O)CC(c1ccco1)C2 (stereo not given) | -21.6% |
| CN(CC(=O)Nc1ccc(N2CCOCC2)cc1)Cc1cccc2ccccc12 | -12.5% |
| Cc1ccnc(NC(=S)N2CCN(c3cccc(C(F)(F)F)c3)CC2)n1 | 34.1% |
